High-throughput results as filed in PubChem.
Rows were chosen to be rich in hits. Some 15% of all compounds tested hit in one or more screens of this group.
Gal4-VP16 FLuc: Gal4-VP16 reporter inhibition counter-screen; 310,000 tested, 3.5% active; Drosophila S2 Gal4-VP16 UAS-luciferase, luminescence, 20 h; AID 2546; Potency, µM (top dose mostly 53.6 µM), inactives show top-dose activity, negative = inhibition, usual class: inhibitors;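 note: Gal4-VP16 expression switched on by copper sulfate through the metallothionein promoter; nearly all actives have a fitted effect of over 50% in size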
DT40 TDP1 no CPT: qHTS for Inhibitors of human tyrosyl-DNA phosphodiesterase 1 (TDP1): qHTS in cells in absence of CPT; DT40 Tdp1-/- hTDP1 cells, no CPT, ATP luminescence, 48 h; Potency, µM (highest dose often 46.2 µM), without a hit: at the highest dose activity change, negative = growth inhibition, most hits filed as inhibitors; 420,000 tested, 15% active; AID 686978, 2013; note: nearly all actives have a fitted effect of over 55% in size
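Seeded 400 DT40-hTDP1 cells/well (vehicle DMSO, no 20 nM CPT); pinned compounds; ≥48 hr at 37 °C; CellTiter-Glo luminescence as viability measure.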
ALOX12 inh: blocks human arachidonate 12S-lipoxygenase; P18054; purified 12hLO, xylenol orange hydroperoxide absorbance; Potency, µM (top dose mostly 108 µM), for the others: at the top dose activity change, negative = inhibition, usual class: inhibitors; 580,000 tested, 1.1% active
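Hydroperoxide product was detected by ferrous iron/xylenol orange as the 573 to 405 nm absorbance ratio. Arachidonic acid at 40 uM (final) was turned over for 30 min at room temperature by 150 nM human 12hLO, pH 7.0 Hepes buffer, after 15 min compound preincubation.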
ELG1 repair inh: blocks ELG1-dependent DNA repair in HEK293T cells. HEK293T ELG1-luciferase reporter, luminescence, 16 h; DNA damage induced by 5-fluorouridine. Potency, µM (doses to about 46.1 µM), inactives show at the top dose activity change, negative = inhibition, actives largely listed as inhibitors. 330,000 tested, 2.3% active. AID 504467; note: nearly all actives have a fitted effect of over 55% in size
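In this reporter screen, reduction of luminescence relative to DMSO vehicle indicated activity. Compounds and 5-fluorouridine were added together to 2,000 cells per well, incubated for 16 hr at 37 °C, then developed with ONE-Glo.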
DT40 TDP1 CPT: DT40-hTDP1 cell growth loss with CPT | chicken DT40 Tdp1-/-;hTDP1 cells + 20 nM CPT, ATP luminescence, 48 h | Potency, µM (doses to about 46.2 µM), inactives show top-dose activity change, negative = growth inhibition, most hits filed as inhibitors | 420,000 tested, 12% active | AID 686979; note: nearly all actives have a fitted effect of over 55% in size
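Cell growth measured by CellTiter-Glo luminescence after a minimum 48 h, 37 C compound exposure with 20 nM CPT in Tdp1-knockout DT40 cells stably expressing hTDP1, seeded 400/well; qHTS titration format.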
RORg inh: ROR gamma (mouse) transcription inhibition. P51450. Drosophila S2 Gal4-RORgamma UAS-luciferase reporter, 20 h. Potency, µM (top dose mostly 53.6 µM), for inactives: top-dose activity change, negative = inhibition, actives largely listed as inhibitors. 310,000 tested, 5.4% active. AID 2551; note: nearly all actives have a fitted effect of over 60% in size
Target sequence (P51450 whole entry, looked up, the tested form may be a part): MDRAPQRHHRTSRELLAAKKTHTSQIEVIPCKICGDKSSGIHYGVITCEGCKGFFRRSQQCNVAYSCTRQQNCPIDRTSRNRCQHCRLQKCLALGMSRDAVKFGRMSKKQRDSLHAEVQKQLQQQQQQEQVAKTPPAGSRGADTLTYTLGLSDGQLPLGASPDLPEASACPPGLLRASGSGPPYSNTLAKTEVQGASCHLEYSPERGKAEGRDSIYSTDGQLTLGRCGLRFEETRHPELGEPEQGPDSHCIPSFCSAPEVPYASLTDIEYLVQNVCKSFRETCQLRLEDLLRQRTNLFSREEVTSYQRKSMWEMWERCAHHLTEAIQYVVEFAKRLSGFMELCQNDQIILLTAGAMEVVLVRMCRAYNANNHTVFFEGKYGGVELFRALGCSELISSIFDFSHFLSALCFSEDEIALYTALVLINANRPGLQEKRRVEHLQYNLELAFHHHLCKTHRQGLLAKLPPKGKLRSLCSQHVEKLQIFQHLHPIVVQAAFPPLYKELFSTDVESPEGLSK
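Schneider cells (Drosophila), stable Gal4 DBD–ROR gamma + UAS-luc; 1 hr cmpd preincubation; Cu2+ induction 700 uM final; 20 hr ambient; luminescence.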
* = called active by the depositor; ? = inconclusive; / = no result shown; [ ] = dose if it differs, or a comment. Calls come from the whole dose curve; as a rule, active = well fitted curve in the direction sought with a large enough effect; inconclusive = small, poorly fitted or top-dose-only effect, or another doubt; inactive = no such curve, though single readings can be large; an effect the other way counts as inactive or inconclusive. % is set by controls: 0 for no effect and ±100 for the full control effect; potency is the fitted concentration of half-maximal effect.

SMILES	Gal4-VP16 FLuc	DT40 TDP1 no CPT	ALOX12 inh	ELG1 repair inh	DT40 TDP1 CPT	RORg inh
CCc1ccc(NC(=O)c2ccc3c(c2)N(CC)C2CCCCN2C3=O)cc1 (centres undefined)	/	/	13%	/	/	/
COc1ccc(NC(=O)CCOc2ccccc2C)cc1S(=O)(=O)N1CCCCC1	/	18µM*	0%	?	29µM*	/
S=C1NC2(CCS1)Oc1ccccc1C1CC(c3ccccc3)=NN12 (centres undefined)	13%	/	/	?	/	-1%
CC(C)(O)CCc1cccc(C(=O)NCCOc2cccc3cccnc23)c1	/	/	13%	/	/	/
OCCNCCCOc1cccc(Cl)c1Cl	0%	0.21µM*	0%	/	0.19µM*	-12%
COc1ccc(Nc2ncnc3sccc23)cc1OC	-22%	-18%	-23%	12%	-24%	-6%
CC(OC(=O)c1cc(=O)[nH]c2ccccc12)C(=O)Nc1cccc2ccccc12 (centres undefined)	/	/	-14%	/	/	/
Cc1ccccc1NC(=O)N(Cc1nnc2n1CCCCC2)c1ccc(F)cc1	/	/	-3%	/	/	/
COc1ccc(CNC(=O)C(c2ccncc2)N(C(=O)Cc2cccs2)c2ccccc2)cc1 (centres undefined)	1%	?	18%	-13%	?	29%
N#C/C(=C\c1ccccc1)C(=O)NCc1ccc(F)cc1	-16%	?	-16%	17%	?	1%
O=C(Nc1ccc2c(c1)OCCO2)c1ccccc1F	?	15µM*	28%	?	7.3µM*	?
Fc1ccc(COc2ccc3ccccc3c2CNCc2ccncc2)cc1	/	/	-12%	/	/	/
Cc1nn2c(c1-c1ccccc1[S+](C)(=O)[O-])N(Cc1ccc(C(=O)O)s1)CCC2	/	/	32µM*	/	/	/
CC(C)c1ccccc1NC(=O)CCc1ncc(-c2ccccc2)o1	/	/	3%	/	/	/
CC(Sc1nc2ccccc2[nH]1)C(=O)NC1CCCCC1C (centres undefined)	-8%	-17%	/	3%	-18%	-7%
Cc1ccc(C)c(N2CCN(C(=O)c3noc(-c4ccc[nH]c4=O)n3)CC2)c1	/	/	40%	/	/	/
COc1ccc2oc(=O)c(-c3ccc(OCC(=O)N4CCN(C(C)=O)CC4)cc3)cc2c1	/	/	29%	/	/	/
CC(=O)Nc1cc([N+](=O)[O-])cc(NC(C)=O)c1NC(C)=O	/	?	/	/	7.1µM*	/
CCC1(C)CC(CCNS(=O)(=O)c2ccc(C)cc2)(c2ccc(C)cc2)CCO1 (centres undefined)	-5%	29µM*	?	-13%	18µM*	-9%
CCN1C(C(=O)c2ccccc2)=C(Nc2ccccc2C)c2ccccc2S1(=O)=O	-17%	?	?	-4%	-29%	2%
C/C(=N\NC(=O)c1cc(C2CC2)nc2ccccc12)c1ccc(O)cc1O	18µM*	5.2µM*	-4%	?	6.5µM*	16µM*
COc1ccc(CN=C(Nc2ccccc2)SC2CC(=O)NC2=O)cc1 (centres undefined)	-9%	-4%	-21%	?	3%	13µM*
CC(C)c1ccc(NC(=O)Cn2nnc(C(=O)NCc3ccc4c(c3)OCO4)c2N)cc1	-5%	-10%	1%	3%	?	-17%
COC(=O)C1=CN(c2ccc(N3CCOCC3)cc2)C(N)=C(C#N)C1c1ccc(-c2ccccc2)cc1 (centres undefined)	/	5.8µM*	-4%	/	7.3µM*	/
O=C(Cn1c(-c2ccccc2)cc2ccccc21)NCCC(=O)N1CCCC1	/	/	0%	/	/	/
SMILES	Gal4-VP16 FLuc	DT40 TDP1 no CPT	ALOX12 inh	ELG1 repair inh	DT40 TDP1 CPT	RORg inh
O=S(=O)(/C(=C/c1ccc2ccccc2c1)c1nc2ccccc2[nH]1)c1ccccc1	/	/	2%	/	/	/
O=C(Nc1ccccc1)C1=C[C@@H](c2coc3ccccc3c2=O)C[C@@H](OCc2ccc(CO)cc2)O1	14%	15µM*	5%	?	?	28%
CN(C)c1nc(NCc2ccccc2)nc(N/N=C/c2ccc(Br)cc2)n1	13µM*	-14%	13%	-2%	-9%	2.8µM*
CCN1C(Nc2ccccc2)=NC[C@@H]1Cc1ccccc1	3%	-23%	16%	?	?	-17%
COc1ccc(OC)c(NC(=O)CSCc2cnn(-c3ccccc3)c2-n2cccc2)c1	2%	16µM*	0%	-15%	?	27%
CC(C)Cc1ccc(S(=O)(=O)N2CCN(Cc3noc(CCC(=O)N4CCCCC4)n3)CC2)cc1	/	21µM*	-26%	/	?	/
Cc1cccc(CN2CCc3ncc(C(=O)NCc4ccccc4)n3CC2)c1	/	/	49%[176 µM]	/	/	/
Cc1ccc(C)c(N2CCN(C(=O)c3c4c(nc5ccccc35)C(=O)N(C3CCCCC3)C4)CC2)c1	/	18µM*	?	/	16µM*	/
COC[C@@H]1CN(C(=O)CCc2ccc(OC)cc2)C[C@H]1c1ccncc1	/	/	36%	/	/	/
COc1ccccc1N1CCN(C(=O)c2nc(SC)ncc2Cl)CC1	/	1µM*	-17%	/	1µM*	/
Clc1ccc(-c2csc(=Nc3ccccc3)n2Cc2ccc3c(c2)OCO3)cc1	/	10µM*	?	/	21µM*	/
Cc1cc(C)c(S(=O)(=O)Oc2ccccc2[N+](=O)[O-])c(C)c1	/	18µM*	9%	/	21µM*	/
COc1ccc(S(=O)(=O)Nc2cccc(-c3ccc(N4CCCCCC4)nn3)c2)cc1	/	?	-17%	/	16µM*	/
Cc1csc(N(C(=O)c2ccc(S(=O)(=O)N(C)C)cc2)c2ccccc2)n1	2%	-26%	0%	5%	-22%	-3%
Cc1nc2ncccn2c1-c1csc(Nc2ccccc2)n1	?	18µM*	?	?	16µM*	-17%
CCOC(=O)C1=C(C)NC(=S)N(C=O)C1c1ccccc1 (centres undefined)	?	?	-10%	-2%	-15%	11µM*
Cc1cc(C)c(S(=O)(=O)ON2C(=O)c3ccccc3C2=O)cc1C	16µM*	3.3µM*	?	14%	2.6µM*	14µM*
COc1ccc(CN2CCN(C(=O)c3cccs3)CC2)c(OC)c1OC	1%	-25%	?	21µM*	-24%	0%
COc1ccccc1CNC(=O)C(C)Sc1nc2cc(Cl)ccc2n1C (centres undefined)	/	/	-6%	/	/	/
Cc1ccccc1C(=O)NC(=S)Nc1ccc(S(=O)(=O)N2CCOCC2)cc1	18µM*	?	?	-13%	?	20µM*
Cc1ccc(Oc2nc3ccccn3c(=O)c2/C=C(\C#N)C(=O)Nc2c(C)n(C)n(-c3ccccc3)c2=O)c(C)c1	-4%	13µM*	-20%	8%	?	-11%
